# Screening results as filed in PubChem.
# In the library only some 6.5% were active in any assay of this set; here they are far more common.
# MARV entry inh: blocks Marburg virus binding to or entry into cells | Marburg virus pseudotyped entry inhibition, cell reporter | Potency, µM (top dose mostly 37.8 µM), for the others: at the top dose activity change, negative = inhibition, most hits filed as inhibitors | actives 1.8% (n = 300,000); calls by dose curve; tested in HEK293 cells; further: potency means the concentration at half of the fitted maximal effect; on the % scale 0 is the no-effect control and ±100 the full control effect
# VACV Venus inh: vaccinia inhibition (Venus reporter); Potency, µM (doses to about 36.5 µM), for the others: top-dose activity change, negative = inhibition, actives largely listed as inhibitors; AID 720580; Vaccinia virus Venus reporter expression, fluorescence; actives 0.46% (n = 330,000); calls by dose curve; tested in A549 cells; further: potency means the concentration at half of the fitted maximal effect; on the % scale 0 is the no-effect control and ±100 the full control effect; nearly all actives have a fitted effect of over 30% in size
# FMDV antiviral: antivirals against foot and mouth disease virus | FMDV antiviral cell-based qHTS | Potency, µM (doses to about 57.9 µM), for inactives: at the top dose activity change, negative = inhibition, most hits filed as inhibitors | AID 1159524 | actives 1.2% (n = 410,000); calls by dose curve; tested in HEK293T cells; further: read-out not given here; potency means the concentration at half of the fitted maximal effect; on the % scale 0 is the no-effect control and ±100 the full control effect; nearly all actives have a fitted effect of over 45% in size
# Lassa entry inh: Lassa virus entry inhibition; Lassa virus pseudotype entry inhibition, cell reporter; Potency, µM (series often up to 37.9 µM), for inactives: at the highest dose activity change, negative = inhibition, hits mostly inhibitors; AID 540256; actives 1.2% (n = 300,000); calls by dose curve; tested in HEK293 cells; further: potency means the concentration at half of the fitted maximal effect; on the % scale 0 is the no-effect control and ±100 the full control effect; nearly all actives have a fitted effect of over 50% in size
# VACV mCherry inh: inhibitors of vaccinia virus infection (mCherry reporter signal); Vaccinia virus mCherry reporter infection, fluorescence; Potency, µM (doses to about 36.5 µM), without a hit: top-dose activity change, negative = inhibition, hits mostly inhibitors; actives 0.63% (n = 310,000); calls by dose curve; tested in A549 cells; further: potency means the concentration at half of the fitted maximal effect; on the % scale 0 is the no-effect control and ±100 the full control effect; nearly all actives have a fitted effect of over 35% in size
# HCMV antiviral: blocks human cytomegalovirus replication | HFF cells, HCMV-luciferase reporter, 72 h; active compounds read low | activity change, negative = inhibition, % at 57.5 µM | actives 4.5% (n = 410,000); in the data active means activity change below about -60%; inconclusive means no clear call, values can overlap the other calls; inactive means above about -39%; further: on the % scale 0 is the no-effect control and ±100 the full control effect
#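 Luciferase read-out from HCMV-luciferase-infected HFFs (MOI 1 PFU/cell) 72 h post infection at 37C; compounds added after 16 h cell attachment; activity normalized between buffer-only basal and Salinomycin (10uM) inhibitor controls.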
# G2M arrest HeLa: inducers of G2/M cell cycle arrest in HeLa cells; shares compounds with MARV entry inh; HeLa cell cycle G2/M arrest, Hoechst DNA content imaging; Potency, µM, most hits filed as inhibitors; actives 60% (n = 25); AID 2441
# WI-38 tox: toxic to WI-38 fibroblasts in PNC inhibitor counter-screen; shares compounds with MARV entry inh; 120 tested, under 10 active; WI-38 normal lung fibroblasts, ATPLite luminescence ATP viability, 24 h; Potency, µM (highest dose often 46.1 µM), for the others: top-dose activity change, negative = cytotoxicity, actives largely listed as inhibitors; AID 2729
# PNC assembly inh: confirmation of perinucleolar compartment assembly inhibitors; Potency, µM (doses to about 46.1 µM), for inactives: at the highest dose activity, negative = PNC inhibition, most hits filed as inhibitors; PC3M PTB-GFP, PNC prevalence imaging, 16 h; shares compounds with MARV entry inh; actives 50% (n = 120); AID 2730
# PC3M caspase: counter-screen for PNC inhibitors: PC3M caspase 3/7 activation. shares compounds with MARV entry inh. PC3M-GFP caspase 3/7 activation, luminescence, 24 h. activity change, positive = activation, % at 46.1 µM. 120 tested, under 10 active. AID 2731
# Starred values were filed as active, the others as inactive; i = inactive; ? = inconclusive; · = no result given; [ ] = dose if it differs, or a comment. Unless noted, the call rests on the fitted dose curve; in most records, active means well fitted curve in the direction sought with a large enough effect; inconclusive means small, poorly fitted or top-dose-only effect, or another doubt; inactive means no such curve, though single readings can be large; an effect the other way counts as inactive or inconclusive.
SMILES,MARV entry inh,VACV Venus inh,FMDV antiviral,Lassa entry inh,VACV mCherry inh,HCMV antiviral,WI-38 tox,PNC assembly inh,PC3M caspase,others
CNc1ccc2oc(C[C@H]3O[C@@]4(CC[C@H]3C)O[C@H]([C@H](C)C(=O)c3ccc[nH]3)[C@H](C)C[C@H]4C)nc2c1C(=O)O,2.91µM*,2.51µM*,?,0.231µM*,3.55µM*,-99.8*,·,·,·,G2M arrest HeLa=4.47*
CNC(=S)N/N=C/c1cn(CCOc2ccccc2OC)c2ccccc12,?,7.08µM*,0.0%,-27.6%,4.47µM*,66.0,-2.2%,?,1.7,
Cc1cccc(C)c1Nc1c(-c2ccc(N3CCOCC3)cc2)nc2ncccn12,-6.3%[46.1 µM],-11.6%,-25.5%,-20.4%[46.1 µM],-10.5%,2.9,-18.0%,-3.1%,-3.4,
O=C1c2ccccc2NC(c2cn[nH]c2-c2ccccc2)N1O (configuration not stated),-28.9%,-20.1%,-26.6%,1.5%,-24.4%,-18.7,·,·,·,
CCOC(=O)N1CCN(C(=O)CSCC(=O)Nc2nc(-c3ccc(OC)cc3)cs2)CC1,?,·,?,-18.5%,·,14.1,·,·,·,
C=C(C)[C@H]1Cc2c(ccc3c2O[C@@H]2COc4cc(OC)c(OC)cc4[C@@H]2C3=O)O1,0.58µM*,·,·,2.31µM*,·,·,·,·,·,G2M arrest HeLa=0.631*
COc1ccccc1C1NC(=O)NC(C)=C1C(=O)OCc1ccccc1 (configuration not stated),?,-14.8%,?,?,-15.9%,6.2,·,·,·,
Cc1c(C#N)c(N)nc2c3c(sc12)NC(=O)CC3c1ccc(F)cc1 (configuration not stated),?,-9.5%,-14.5%,14.9%,-7.7%,-11.3,-11.8%,-10.4%,-5.8,
O=C(N/N=C/c1cc(Cl)ccc1O)C(=O)Nc1ccccc1OC(F)(F)C(F)F,?,?,-25.5%,?,14.1µM*,-88.5*,-7.8%,?,6.4,
O=C(N/N=C/c1ccccc1O)c1cccc(C(F)(F)F)c1,5.62µM*,?,67.9%,?,3.55µM*,-101.9*,-7.3%,28.2µM*,-0.3,
C[C@@H]1C=CCCO[C@]12C(=O)N(Cc1ccccc1C(F)(F)F)c1ccccc12,-12.3%[14.2 µM],·,·,·,·,?,·,·,·,
COc1cccc(C(=O)CC2c3c(c(Br)c4c(c3OC)OCO4)CCN2C)c1 (configuration not stated),·,·,8.4%,·,·,·,·,·,·,
Cc1ccc(NC(=O)C2CCN(c3nc4ccccc4[nH]3)CC2)cc1Cl,·,-17.6%,-4.3%,-18.9%[46.1 µM],i,0.0,·,·,·,
COc1ccc(-c2nc3ccc(NC(C)=O)cc3c(=O)n2Cc2cccc(Cl)c2)cc1COc1ccc(NC(C)=O)cc1,·,-13.6%,·,·,-5.5%,·,·,·,·,
O=C(N/N=C\c1ccc([N+](=O)[O-])s1)c1cncc(Br)c1,2.59µM*,·,?,2.91µM*,·,-100.2*,-26.3%,22.4µM*,?,
Cc1cc(C)c(S(=O)(=O)/N=C2/C=C(Sc3ncn[nH]3)C(=O)c3ccccc32)cc1C,1.58µM*,6.31µM*,?,12.6µM*,?,-100.5*,-6.7%,6.31µM*,-7.0,
CCCCn1c(N)c(NCC)c(=O)[nH]c1=O,3.9%,-2.7%,-7.9%,3.5%,-15.8%,2.8,·,·,·,
CC(C)C[C@H]1CN([C@@H](CC(C)C)CN2CCC[C@@H]2CN2C(=S)NC[C@@H]2Cc2ccc(O)cc2)C(=S)N1CCc1ccccc1,·,-16.0%,-21.1%,·,-15.2%,-7.0,·,·,·,
CCOC(=O)c1c(-c2ccc(OC)cc2)csc1NC(=O)COc1ccc2c(C)cc(=O)oc2c1,-0.2%,-1.0%,-21.2%,-6.1%,-9.8%,-36.5,·,·,·,
